The target in experiment [1] is Luciferin 4-monooxygenase (Photinus pyralis) (UniProt P08659). Nature of the experiment: Biochemical firefly luciferase enzyme assay for NPC (AID 624030). Further: potency means the concentration at half of the fitted maximal effect; nearly all actives have a fitted effect of over 70% in size. A digest of the protocol:
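Counter-screen for direct inhibition of the luciferase enzyme by approved-drug library compounds, run at 10 nM enzyme in 50 mM Tris acetate (final). Luminescence was read within 5 min of enzyme-buffer addition and normalized to PTC124 versus DMSO (0%).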

Experiment [2] in a line: S16 Schwann cell viability assay (CellTiter-Glo assay) (AID 624031).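 Further: plate controls were DMSO-treated cells for no effect and cell-free wells for full effect; nearly all actives have a fitted effect of over 70% in size.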 In a few lines:
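Native S16 Schwann cells (rat), serum-containing medium, overnight attachment then 24 h drug exposure at 37 °C/5% CO2. CellTiter-Glo ATP signal; normalized to cell-free and vehicle wells.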

A short description of experiment [3]: S16 Schwann cell PMP22 intronic element firefly luciferase assay (AID 624032).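 Further: plate controls were DMSO for no effect and PTC124 positive control mean for full effect; nearly all actives have a fitted effect of over 30% in size.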 A digest of the protocol:
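Rat S16 Schwann cells stably carrying a PMP22 intronic element-driven Fluc reporter were seeded overnight, then exposed to compounds for 24 h at 37 °C. Luminescence was normalized to PTC124 (positive control) and DMSO (0% activity).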

The test system of another experiment is CP260. Nature of the experiment: qHTS profiling for inhibitors of Plasmodium falciparum proliferation (AID 504749).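 Further: 0% = DMSO vehicle and full inhibition = artemisinin control; nearly all actives have a fitted effect of over 60% in size.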 The conditions noted are these: P. falciparum in erythrocytes, SYBR Green DNA, 72 h; series mostly up to 28.7 µM. In a few lines:
(§1)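 P. falciparum-infected erythrocytes (0.3% parasitemia, 2.5% hematocrit final) were exposed to compounds for 72 h at 37 C in 5% CO2, then lysed with SYBR Green buffer overnight at room temperature; parasite DNA fluorescence was normalized to artemisinin and DMSO controls.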

In another experiment the test system is ICS. The experiment is described as above. The following applies: P. falciparum in erythrocytes, SYBR Green DNA, 72 h; series mostly up to 28.7 µM. A digest of the protocol: as §1
In the next experiment the test system is JCK. Described as above. The following applies: P. falciparum in erythrocytes, SYBR Green DNA, 72 h; series mostly up to 28.7 µM. A digest of the protocol: as §1
The test system of a further experiment is N140. Described as above. The following applies: P. falciparum in erythrocytes, SYBR Green DNA, 72 h; series mostly up to 28.7 µM. A digest of the protocol:
as §1

Experiment [4] concerns the target DNA dC->dU-editing enzyme APOBEC-3G (Homo sapiens) (UniProt Q9HC16). Nature of the experiment: qHTS for inhibitors of Vif-A3G interactions: Validation (AID 588379). Further: 0% is about no effect. In a few lines:
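HeLa cells stably expressing Vif and A3G-eYFP, 700 cells/well, incubated overnight at 37 deg C, then exposed to compound overnight at 37 deg C. Inhibition of Vif-mediated degradation read as increased yellow fluorescence (Ex 488/Em 500-530) by laser-scanning cytometry.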
(qHTS replaces the single test concentration by a dilution series.)

Experiment [5] is described as follows: Cell Viability - BJ (AID 421; calls by dose curve;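 further: potency means the concentration at half of the fitted maximal effect; cells exposed to compound for 40 hours at 37 °C before readout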). The conditions noted are these: BJ fibroblast viability, qHTS. In a few lines:
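Luminescent ATP signal (CellTiter-Glo, 20 min at room temperature) served as the read-out of viable BJ cells after 40 hours of compound treatment. Responses were scaled between DMSO and 100 uM tamoxifen, and AC50 values were obtained by Hill modeling.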

The nature of experiment [6]: Cell Viability - Jurkat (AID 426;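 active means dose-dependent loss of cell ATP signal giving a full or clear fitted curve, ranked by lower potency value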; further: potency means the concentration at half of the fitted maximal effect). The conditions noted are these: qHTS. In a few lines: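 Jurkat (clone E6-1, human T-cell leukemia) cells, 5000/well in complete medium, were exposed to compound for 40 hr at 37 °C. Viability was read as intracellular ATP by CellTiter-Glo luminescence; AC50 came from Hill fits of concentration-response data.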
Experiment [7] is described as follows: Cell Viability - Hek293 (AID 427;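 active means compounds whose dose-response curve shows a full or clear partial loss of cell viability, called from curve shape rather than a numeric limit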;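 further: potency means the concentration at half of the fitted maximal effect; cells exposed to compound for 40 hours at 37 °C before reading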). The conditions noted are these: qHTS. In a few lines: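 Luminescent ATP read-out (CellTiter-Glo, 20 min RT) after 40 hr compound exposure at 37 °C in complete medium. Signal normalized to DMSO (basal) and 100 uM tamoxifen (100% inhibition); concentration-response fitted with the standard Hill equation to give AC50.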
A short description of experiment [8]: Cell Viability - HepG2 (AID 433; calls by dose curve;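 further: potency means the concentration at half of the fitted maximal effect; potency for ATP loss meaning cytotoxicity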). The conditions noted are these: qHTS. In a few lines: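 HepG2 cells, 1500 per well, treated 40 hr at 37 °C in complete medium; viability from intracellular ATP by CellTiter-Glo luminescence. Normalized to DMSO and 100 uM tamoxifen; AC50 from Hill fit of qHTS concentration-response.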
Experiment [9] is described as follows: Cell Viability - MRC5 (AID 434; calls by dose curve;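 further: potency means the concentration at half of the fitted maximal effect; potency reflects cytotoxicity seen as loss of intracellular ATP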). The conditions noted are these: MRC5 lung fibroblast viability, qHTS. A digest of the protocol: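 MRC5 normal human lung fibroblasts (1500/well) were treated with compounds for 40 hr at 37 °C in complete medium, and viable cells were measured as intracellular ATP by CellTiter-Glo luminescence. AC50 came from Hill fits, normalized to DMSO and 100 uM tamoxifen.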

Experiment [10] can be described thus: Cell Viability - SK-N-SH (AID 435; calls by dose curve;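 further: potency means the concentration at half of the fitted maximal effect; compound exposure lasted 40 h at 37 °C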). The following applies: SK-N-SH neuroblastoma cell viability qHTS. In a few lines: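 SK-N-SH neuroblastoma cells (1500/well) treated 40 h at 37 °C in complete medium; viability read as cellular ATP by CellTiter-Glo luminescence. Normalized to DMSO and 100 uM tamoxifen; AC50 from Hill fits of qHTS concentration-response.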

A short description of experiment [11]: Cell Viability - N2a (AID 540).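 Further: plate controls were DMSO alone for no effect and tamoxifen control for full effect; nearly all actives have a fitted effect of over 45% in size.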 The conditions noted are these: N2a mouse neuroblastoma cell viability; activity change, negative = cytotoxicity: at 92.2 µM (top of the series). A digest of the protocol:
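Mouse neuroblastoma N2a cells (1500/well) were preincubated 5 hr at 37 °C, then exposed to compounds for 40 hr at 37 °C in complete medium. Viability was read as intracellular ATP by CellTiter-Glo luminescence; AC50 from Hill fits.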

The nature of experiment [12]: Cell Viability - NIH 3T3 (AID 541).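 Further: plate controls were DMSO alone for no effect and tamoxifen positive control for full effect; nearly all actives have a fitted effect of over 25% in size.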 The following applies: NIH 3T3 cell viability, qHTS; activity change, negative = cytotoxicity: at 92.2 µM (top of the series). A digest of the protocol:
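NIH 3T3 mouse embryo fibroblasts (1000 cells/well) were plated in complete medium and treated with compound for 40 hr at 37 °C. Viability was read as intracellular ATP by CellTiter-Glo luminescence; AC50 values came from Hill-equation fits of concentration-response data.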

A short description of experiment [13]: Cell Viability - HUV-EC-C (AID 542). Further: on the % scale 0 is the no-effect control and ±100 the full control effect; nearly all actives have a fitted effect of over 35% in size. A digest of the protocol:
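HUV-EC-C normal human vascular endothelial cells, 1000 cells/well, pre-incubated 5 hr at 37 °C, then exposed to compounds for 40 hr at 37 °C in complete medium. Viability measured as intracellular ATP by CellTiter-Glo luminescence; AC50 from Hill fits.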

Experiment [14] can be described thus: Cell Viability - H-4-II-E (AID 543). Further: on the % scale 0 is the no-effect control and ±100 the full control effect; nearly all actives have a fitted effect of over 35% in size. In a few lines: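 Rat hepatoma H-4-II-E cells (1500/well) were plated, incubated 5 hr at 37 °C, then exposed to compounds for 40 hr at 37 °C. Cellular ATP was read by CellTiter-Glo luminescence; AC50 came from Hill-equation fits of concentration-response data.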
Experiment [15] in a line: Cell Viability - Renal Proximal Tubule (AID 545).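 Further: 0% = DMSO only and -100% = 100 µM tamoxifen; nearly all actives have a fitted effect of over 40% in size.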 The conditions noted are these: renal proximal tubule cells viability, primary cells of rat origin; at 91.7 µM (top of the series). A digest of the protocol:
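Rat renal proximal tubule primary cells, 1000/well, exposed to compounds for 40 hr at 37 °C in complete medium; cellular ATP read by CellTiter-Glo luminescence. AC50 from concentration-response fitted with standard Hill equation.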

Experiment [16] can be described thus: qHTS Assay for Identification of Small Molecule Inducers of Hypoxia Response (AID 2120; active means well fitted curve in the direction sought with a large enough effect in the signal ratio, with a control signal flat, not every such curve was filed as active; the % refers to the signal ratio; further: 0% is about no effect). In a few lines: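 HRE-beta-lactamase reporter in CellSensor HRE-bla ME-180 cells, 2500 cells/well in Opti-MEM with 0.5% dialyzed FBS; compounds tested as titration series, 17 h at 37 degrees C. CCF4 substrate 2.5 h at room temperature; AC50 from 460/530 nm ratio.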

Values without a mark were called inactive. Records with an inconclusive call do not appear. Activity calls are given as the source filed them. Unless noted, the call rests on the fitted dose curve; in most records, active means well fitted curve in the direction sought with a large enough effect; inconclusive means small, poorly fitted or top-dose-only effect, or another doubt; inactive means no such curve, though single readings can be large; an effect the other way counts as inactive or inconclusive.

This is an account of results in PubChem BioAssay (NCATS).

Chain of DNA dC->dU-editing enzyme APOBEC-3G (Homo sapiens) (Q9HC16 whole entry, looked up): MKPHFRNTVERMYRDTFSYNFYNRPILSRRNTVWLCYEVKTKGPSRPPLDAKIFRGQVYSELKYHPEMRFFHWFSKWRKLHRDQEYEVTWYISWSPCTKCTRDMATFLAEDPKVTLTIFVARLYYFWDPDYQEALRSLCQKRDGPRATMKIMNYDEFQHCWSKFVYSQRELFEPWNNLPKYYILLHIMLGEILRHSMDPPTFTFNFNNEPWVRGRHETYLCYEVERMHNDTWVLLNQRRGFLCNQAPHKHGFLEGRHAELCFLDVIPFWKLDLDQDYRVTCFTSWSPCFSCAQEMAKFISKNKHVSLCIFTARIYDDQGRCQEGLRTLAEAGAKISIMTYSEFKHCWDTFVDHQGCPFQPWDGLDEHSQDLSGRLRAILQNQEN
Chain of Luciferin 4-monooxygenase (Photinus pyralis) (P08659 whole entry, looked up): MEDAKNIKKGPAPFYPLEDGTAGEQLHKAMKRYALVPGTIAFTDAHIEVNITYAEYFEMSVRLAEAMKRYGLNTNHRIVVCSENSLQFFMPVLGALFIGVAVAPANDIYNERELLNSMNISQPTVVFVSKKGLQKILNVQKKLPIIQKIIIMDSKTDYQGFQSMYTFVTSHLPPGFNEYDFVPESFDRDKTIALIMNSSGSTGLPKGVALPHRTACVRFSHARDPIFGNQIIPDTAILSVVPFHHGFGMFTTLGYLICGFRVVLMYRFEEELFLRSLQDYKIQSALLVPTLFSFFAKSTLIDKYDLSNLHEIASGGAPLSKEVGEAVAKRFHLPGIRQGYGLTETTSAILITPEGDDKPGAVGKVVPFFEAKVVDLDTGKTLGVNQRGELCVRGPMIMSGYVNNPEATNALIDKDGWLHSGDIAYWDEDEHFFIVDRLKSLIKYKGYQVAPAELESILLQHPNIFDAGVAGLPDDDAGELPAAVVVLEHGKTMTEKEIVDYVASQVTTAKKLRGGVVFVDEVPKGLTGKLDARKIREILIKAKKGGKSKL

Regarding `O=C(O)c1cc(O)c2c(c1)[C@H]([C@H]1c3cc(C(=O)O)cc(O)c3C(=O)c3c(O[C@@H]4OC(CO)C(O)C(O)C4O)cccc31)c1cccc(O[C@@H]3OC(CO)C(O)C(O)C3O)c1C2=O` (stereo not given in full), the Potency in [1] was 16.1 µM (active). For the same compound, the Potency result (in experiment [2]; in [3]; in the experiment with CP260; with ICS; in the experiment on JCK; with N140) was “inactive” each time.
`O=c1ccc2cc3ccoc3cc2o1`: the compound was called inactive in [4].
With `CC12CCC(CC1=O)C2(C)C` (stereo not given), the Potency in experiment [5], in experiment [6], in experiment [7], in experiment [8], in experiment [9] and in experiment [10] was greater than 92 µM throughout. The activity change, negative = cytotoxicity is -9.82% in [11] and -5.29% in experiment [15]. Also, the Potency entry in experiment [12] and in experiment [14] was “inactive” throughout. The outcome in [13] and in experiment [16] was inactive.
